# According to PubChem BioAssay (NCI):
# This is part of a sample that, as a whole, favours compounds with a hit. Of some 83,000 tested, about 20% had one in any assay.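 Plates (96-well) were seeded with cells, treated with compound at one concentration, and incubated for 48 hours before percent growth was determined.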 A number with no mark means an inactive call. Active and inactive are the calls of the source. How the source made its calls: active means growth percent below 10; inactive means the rest.
# System: UACC-62 melanoma
# Experiment: NCI-60 one-dose screen, 48 h (100 = growth as untreated, 0 = no growth, -100 = all killed)
# Details: 10 µM unless noted
row,SMILES,growth
1,COCCOC(=O)C1=C(C)NC(=S)NC1c1ccc2c(c1)OCO2 (stereo not drawn),102%
2,O=S(=O)(Nc1ccc(F)c(Cl)c1)c1ccc(-c2cnc(C3CC3)o2)cc1,28.3%
3,NCCN1CCN(c2nccc(-c3ccc4ccccc4c3)n2)CC1,-65.3% (active)
4,CCN(CC)Cc1cc(Nc2c3ccc(Cl)cc3nc3c(C)cccc23)ccc1O,-79.3% (active)
5,N#Cc1ccc(NC(=O)Nc2ccc(Cc3ccc(NC(=O)Nc4ccc(C#N)cc4)cc3)cc2)cc1,14.2%
6,CCCCNc1ccc2c3c1cccc3c(=O)n1c3ccccc3nc21,85.9%
7,O=C1O[C@H]([C@H](O)CO)C(O)=C1O,98.1%
8,CCC(=O)OCc1cccc(OC)c1,95.8%
9,Cc1ccc2cnc(N)c(C#Cc3cncc(C(=O)Nc4ccc(CN5CCN(C)CC5)c(C(F)(F)F)c4)c3)c2c1,-85.5% (active)
10,CC#Cc1nc2ccccc2c(=O)[nH]1,50.1%
11,COc1cc2c(cc1O)CCc1cc(O)cc(OC)c1-2,87.2%
12,CCCCCCCCCCCCS(=O)CC(C)O (stereo not drawn),92.6%
13,COc1ccc(/C=C2\N=C3Sc4cc(Cl)ccc4C(=O)N3C2=O)cc1,98%
14,O=C1C(Cl)=C(Cl)C(=O)c2c1nc1n2CCCC1,93.7%
15,CN1CCN(Cc2ccc(NC(=O)c3cncc(C#Cc4c(N)ncc5ccc(C#N)cc45)c3)cc2C(F)(F)F)CC1,-68.5% (active)
16,Nc1nc(SCc2ccccc2)c2ncn(C3CCCC3)c2n1,81.4%
17,COc1cc(NC(N)=NCC(C)(C)COc2ccc(C(F)(F)F)cc2)cnc1C#N,61.7%
18,CCCCCCCCCCCCCCCC(=O)OCC1OC(n2cnc3c(=S)nc(N)[nH]c32)C(OC(=O)CCCCCCCCCCCCCCC)C1OC(=O)CCCCCCCCCCCCCCC (stereo not drawn),31.7%
19,O=[N+]([O-])c1cccc(-c2nc3sccn3c2-c2ccnc(NCCCNS(=O)(=O)c3ccc(Br)cc3)n2)c1,2.78% (active)

row,SMILES,growth
1,COc1ccc(-c2nc(Nc3cc(C)[nH]n3)c3ccccc3n2)cc1,52.9%
2,O=C1Nc2c(ccc(Cl)c2Cl)/C1=C/c1cc(Br)c(O)c(Br)c1,26.1%
3,Nc1nc2ccc(-c3nc4ccc5[nH]ncc5c4c4c3CCC4)cc2s1,-46.2% (active)
4,Cc1cc(Cl)ccc1Nc1nc(C(F)(F)F)ccc1C(=O)N/N=C/c1ccc(F)cc1,15.4%
5,COc1ccc(C(=O)COc2ccc(/C=C3\Oc4ccc(Cl)cc4C3=O)cc2)cc1,83.6%
6,CC[C@@H](C)OC(=O)c1nn(C(C)=O)c2ccccc12,99.2%
7,CCN(CC)c1ccc(/C=C/C2=[N+](C)c3ccccc3C2(C)C)cc1,16%
8,CCCCCCCCCCCCCCCC[N+]1(CC)CCCC1,-78.3% (active)
9,COc1cc(OC)c(/C=C/c2cc[n+](C)c3ccccc23)c(OC)c1,12.7%
10,CC[C@H](Nc1nc(N)nc(C)c1C#N)c1nc2cccc(NCc3ccc(C(=O)NO)cc3)c2c(=O)n1-c1ccccc1,-28.6% (active)
11,O=C(CN1CCOCC1)Nc1ccc(Cn2nnc3c2C(=O)c2nnn(Cc4ccc(NC(=O)CN5CCOCC5)cc4)c2C3=O)cc1,-77.3% (active)
12,COc1ccc2[nH]c(=O)c(/C=C/C(=O)c3ccc(Nc4nccc(-c5ccc6ccccc6c5)n4)cc3)cc2c1,88.7%
13,OC(c1cccc(C(F)(F)F)c1)c1cnccc1NC1CCCCCC1 (stereo not drawn),55%
14,CNC(=O)c1cc(Oc2ccc3nc(NC(=O)Nc4ccc(CN5CCOCC5)c(C(F)(F)F)c4)sc3c2)ccn1,0.564% (active)
15,O=c1c2cccc3c(Nc4ccccn4)ccc(c32)c2nc3ccccc3n12,64.3%
16,CC(C)[C@@H]1CC[C@]2(C(=O)NCCCCN=C(N)N)CC[C@]3(C)[C@H](CC[C@@H]4[C@@]5(C)CCC(=O)C(C)(C)[C@@H]5CC[C@]43C)[C@@H]12,48.2%
17,Cc1ccc2c(c1)n([O-])c1cc(Cl)ccc1[n+]2=O,89%
18,CC(C)(C)n1cc(-c2ccnc(NCCCNS(=O)(=O)c3cccc4ccccc34)c2)c(-c2cccc(O)c2)n1,51.2%
19,COc1ccc(-c2cc(=O)[nH]c3c(OC)c4ccccc4c(OC)c23)cc1,21.1%
